# In the library only some 19% were active in any assay of this set; here they are far more common.
# HT1080NT lethal: qHTS for induction of synthetic lethality in tumor cells producing 2HG: qHTS for the HT-1080-NT fibrosarcoma cell line; HT-1080-NT fibrosarcoma viability, CellTiter-Glo ATP luminescence, 48 h; Potency, µM (doses to about 46.1 µM), for inactives: top-dose activity, negative = less viability, hits mostly cytotoxic; 360,000 tested, 1.6% active; AID 686970, 2013;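 also: NT is the 2HG producing partner of a matched IDH1 knockdown line; 0% = DMSO-treated cells and -100% = media-only wells without cells; nearly all actives have a fitted effect of over 55% in size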
#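 A 48-hour cytotoxicity screen used HT-1080-NT cells plated 2 hours before compound delivery. ATP-based CellTiter-Glo luminescence measured viability, normalized to DMSO and no-cell controls.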
# TDP1 cell CPT: qHTS for Inhibitors of human tyrosyl-DNA phosphodiesterase 1 (TDP1): qHTS in cells in presence of CPT | 420,000 tested, 12% active | Potency, µM (series often up to 46.2 µM), inactives show at the highest dose activity change, negative = growth inhibition, hits mostly inhibitors | AID 686979, 2013 | chicken DT40 Tdp1-/-;hTDP1 cells + 20 nM CPT, ATP luminescence, 48 h; also: nearly all actives have a fitted effect of over 55% in size
#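 Cell growth measured by CellTiter-Glo luminescence after a minimum 48 h, 37 C compound exposure with 20 nM CPT in Tdp1-knockout DT40 cells stably expressing hTDP1, seeded 400/well; qHTS titration format.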
# DT40 TDP1 no CPT: qHTS for Inhibitors of human tyrosyl-DNA phosphodiesterase 1 (TDP1): qHTS in cells in absence of CPT; Potency, µM (highest dose often 46.2 µM), inactives show at the top dose activity change, negative = growth inhibition, actives largely listed as inhibitors; AID 686978, 2013; DT40 Tdp1-/- hTDP1 cells, no CPT, ATP luminescence, 48 h; 420,000 tested, 15% active; also: nearly all actives have a fitted effect of over 55% in size
#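 Cells were dispensed at 400 per well, compounds added by pin tool, plates incubated ≥48 hr at 37 °C, then CellTiter-Glo added for 30 min at room temperature before luminescence reading. Line: DT40 Tdp1-/- complemented with hTDP1; camptothecin omitted.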
# HT1080 IDH1KD tx: qHTS for induction of synthetic lethality in tumor cells producing 2HG: qHTS for the HT-1080-IDH1KD cell line | HT-1080 IDH1 knockdown viability, ATP luminescence, 48 h | Potency, µM (doses to about 46.1 µM), for the others: at the top dose activity, negative = toxicity, most hits filed as cytotoxic | 360,000 tested, 2% active | AID 686971, 2013;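 also: 0% = DMSO wells and -100% = cell-free medium wells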
#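 After a 2 h attachment period, IDH1KD HT-1080 cells took pin-transferred compound for 48 h at 37 °C; ATP-based luminescence after 10 min room-temperature reagent incubation reported viability.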
# KB-3-1 tox: qHTS assay for MDR1-selective chemotherapeutics: Primary screen using the parental adenocarcinoma cell KB-3-1. KB-3-1 viability, CellTiter-Glo ATP luminescence, 72 h. Potency, µM (highest dose often 46.1 µM), usual class: cytotoxic. 400,000 tested, 1.4% active; also: nearly all actives have a fitted effect of over 60% in size
#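 Cytotoxicity measured as CellTiter-Glo luminescence after 72 h at 37 C. Compound titrations were pinned onto drug-naive KB-3-1 parental adenocarcinoma cells grown in DMEM with 10% FBS, and normalized data fitted to concentration-response curves.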
# KB-V1 cytotox: qHTS assay for MDR1-selective chemotherapeutics: Primary screen using the drug-selected MDR subline cells KB-V1. KB-V1 MDR cells viability, CellTiter-Glo, 72 h. Potency, µM (series often up to 46.1 µM), actives largely listed as cytotoxic. 400,000 tested, 3.4% active. AID 1347076, 2019; also: nearly all actives have a fitted effect of over 60% in size
#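 Compound-treated KB-V1 multidrug-resistant cells, 72 h, 37 degrees C; viability by CellTiter-Glo. Fitted qHTS curves give the values.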
# Numbers without * were called inactive; i = inactive; ? = inconclusive; / = no result given. Calls follow the shape of the dose curve; as a rule, active = well fitted curve in the direction sought with a large enough effect; inconclusive = small, poorly fitted or top-dose-only effect, or another doubt; inactive = no such curve, though single readings can be large; an effect the other way counts as inactive or inconclusive. Unless noted, % is scaled to controls: 0 for no effect and ±100 for the full control effect; potency is read from the fitted curve at half-maximal effect.
SMILES,HT1080NT lethal,TDP1 cell CPT,DT40 TDP1 no CPT,HT1080 IDH1KD tx,KB-3-1 tox,KB-V1 cytotox
CCOc1ccccc1OCC(=O)OCC(=O)c1c(N)n(CC(C)C)c(=O)n(C)c1=O,-15%,?,18µM*,-18%,i,i
CC1CCN(S(=O)(=O)c2ccc3c(c2)N(CC(=O)NCCN(C)C)C(=O)CO3)CC1,/,/,/,/,i,i
CCCCOc1ccc(C2C(C(=O)c3ccc(C)o3)=C(O)C(=O)N2CC2CCCO2)cc1 (stereo unspecified),-8%,?,23µM*,-15%,?,12µM*
CN1CCN(C(c2ccccc2Cl)c2sc3nc(-c4ccco4)nn3c2O)CC1 (stereo unspecified),/,0%,-3%,/,/,/
CC(=O)c1c(N2CCN(c3ccc(F)cc3)CC2)nc(=S)n(Cc2ccccc2)c1C,-18%,?,?,-25%,23µM*,?
CCN(C[C@H]1N[C@@](C)(C(=O)OC)[C@H]2C(=O)N(Cc3ccccc3)C(=O)[C@@H]12)C(=O)Nc1ccc(OC)cc1,-2%,-6%,-5%,-3%,i,i
c1ccc(OCC2CCNCC2)nc1,8%,0%,4%,15%,i,i
CCOC(=O)C(=CNc1cc(Cl)c(-c2ccco2)c(Cl)c1)C(=O)OCC,?,18µM*,12µM*,-9%,i,i
CC1CCN(C(=O)c2[nH]cnc2C(=O)NC2CCN(C(=O)OC(C)(C)C)CC2)CC1,0%,?,-5%,2%,i,i
CSc1ccc(CN2CCC(C)(Oc3ccc(-n4ccnc4)cc3)C2)cc1 (stereo unspecified),?,18µM*,18µM*,-8%,i,?
COc1ccc(N(C(C)C(=O)N2CCC(Cc3ccccc3)CC2)S(C)(=O)=O)cc1 (stereo unspecified),-2%,6.5µM*,8.2µM*,-22%,?,3.7µM*
Cc1ccccc1CNC(=O)Nc1ccc2c(c1)N(C)C(=O)c1ccccc1S2,/,16µM*,16µM*,/,/,/
CC(C)CCNC(=O)C1CC2Cn3c(nc4cc(Cl)c(Cl)cc43)C2N1C (stereo unspecified),-1%,?,23µM*,-1%,i,i
CCCN(CCC)C(=O)Cn1c(=O)n(CCCCCC(=O)Nc2ccccc2)c(=O)c2sccc21,2%,?,-27%,10%,i,i
CC(C)(C)N(Cc1ccccc1)C(=O)COC(=O)C1CC(=O)N(Cc2ccccc2)C1 (stereo unspecified),-17%,?,?,-19%,i,i
COc1cc(C2C3C(=O)N(c4ccccc4)C(=O)C3ON2c2ccccc2)cc(OC)c1OC (stereo unspecified),19%,6%,-3%,14%,i,?
c1ccc(C2CC(c3ccccc3)n3c(nc4ccccc43)N2)cc1 (stereo unspecified),-24%,16µM*,15µM*,-10%,i,i
CCN(Cc1ccccc1)C(=O)c1ccc2c(=O)n3c(nc2c1)CCC3,4%,-9%,?,19%,i,10µM*
Cc1ccc(Nc2nc(-c3sc(C)nc3C)cs2)cc1,1.5µM*,0.92µM*,0.58µM*,1.8µM*,2.3µM*,1.8µM*
Cc1cc(C(=O)OCC(=O)N2CC(=O)Nc3ccccc32)c(C)n1-c1ccc(F)cc1,-1%,-23%,?,-4%,?,16µM*
COc1ccc(-c2nc(SCC(=O)NC3CCCC3)c(-c3ccccc3)[nH]2)cc1OC,/,?,?,/,i,i
COC(=O)c1cc2oc(C)cc2n1Cc1ccc(C)cc1,/,-23%,?,/,/,/
